Sm TGR inh – qHTS Assay for the Inhibitors of Schistosoma Mansoni Peroxiredoxins; Schistosoma mansoni thioredoxin glutathione reductase (TGR), Q962Y6; purified TGR, DTNB reduction, TNB absorbance 405 nm; Potency, µM (doses to about 114 µM), for inactives: at the top dose activity change, negative = inhibition, actives largely listed as inhibitors; hit rate 3% among 360,000; AID 485364, 2010; further: potency means the concentration at half of the fitted maximal effect; on the % scale 0 is the no-effect control and ±100 the full control effect; nearly all actives have a fitted effect of over 60% in size
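TGR 20 nM + NADPH 100 uM (dispensed conc.), cpd preinc 15 min RT; start with NADPH (500 uM addition) then DTNB (15 mM addition). Kinetic TNB absorbance, 405 nm filter. Four-parameter Hill fit across titration.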
Tb PYK inh – qHTS of Trypanosoma Brucei Inhibitors; Potency, µM (doses to about 76.8 µM), inactives show top-dose activity, negative = inhibition, most hits filed as inhibitors; pyruvate kinase (Trypanosoma brucei), Q57TT1; TbPYK enzyme, Kinase-Glo Plus ATP luminescence, 45 min; hit rate 0.12% among 410,000; further: potency means the concentration at half of the fitted maximal effect; on the % scale 0 is the no-effect control and ±100 the full control effect; nearly all actives have a fitted effect of over 50% in size
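TbPYK + substrate in 50 mM TEA pH 7.2, 100 mM KCl, 10 mM MgCl2, 0.05% BSA, 0.01% Tween-20; cpd pinned; ADP 130 uM final; 45 min RT; Kinase-Glo Plus 10 min; luminescence endpoint.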
Giardia FBPA inh – qHTS Assay for Inhibitors of Fructose-1,6-bisphosphate Aldolase from Giardia Lamblia; purified Giardia FBPA; hit rate 0.71% among 290,000; Potency, µM (highest dose often 59.6 µM), inactives show at the top dose activity, negative = inhibition, usual class: inhibitors; further: potency means the concentration at half of the fitted maximal effect; on the % scale 0 is the no-effect control and ±100 the full control effect; nearly all actives have a fitted effect of over 55% in size
Target sequence (A8B2U2 whole entry, looked up): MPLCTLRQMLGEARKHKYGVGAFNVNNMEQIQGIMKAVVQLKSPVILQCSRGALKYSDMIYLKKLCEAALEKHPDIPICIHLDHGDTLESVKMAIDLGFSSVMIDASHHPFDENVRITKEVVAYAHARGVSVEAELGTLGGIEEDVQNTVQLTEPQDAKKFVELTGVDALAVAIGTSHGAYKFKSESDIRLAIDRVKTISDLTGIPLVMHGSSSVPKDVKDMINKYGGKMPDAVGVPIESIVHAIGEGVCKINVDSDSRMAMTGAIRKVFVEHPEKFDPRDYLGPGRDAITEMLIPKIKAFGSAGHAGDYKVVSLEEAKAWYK
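Giardia FBPA (40 nM reagent) was preincubated 10 min at RT with compound (up to 57.5 uM final), then substrate plus GAPDH/TPI/NAD/arsenate coupling system with diaphorase/resazurin was added; resorufin fluorescence (525/598 nm) was read after 20 min.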
Shiga inhibitor – A qHTS for Small Molecule Inhibitors of Shiga Toxin | inhibition, % at 38.7 µM | AID 2315, 2010 | hit rate 9.2% among 290,000 | Vero cells, Shiga toxin protein synthesis inhibition reporter; in the data active means inhibition mostly above about 28%, no sharp cut-off; inactive means mostly below about 43%; further: 0% is about no effect
Cycloheximide cs – Cycloheximide Counterscreen for Small Molecule Inhibitors of Shiga Toxin. cell reporter, cycloheximide protein synthesis inhibition counterscreen. max response, %. hit rate 12% among 300,000. AID 2314, 2010; in the data active means max response mostly above about 13%, no sharp cut-off; inactive means mostly below about 14%; further: read at 38.3 µM for the half of the compounds with a filed dose; 0% is about no effect
LmPK inh – qHTS Assay for Inhibitors of Leishmania Mexicana Pyruvate Kinase (LmPK); purified LmPK, Kinase-Glo ATP luminescence, 1 h; Potency, µM (top dose mostly 57.5 µM), for inactives: top-dose activity change, negative = inhibition, most hits filed as inhibitors; hit rate 0.37% among 290,000; Q27686; further: potency means the concentration at half of the fitted maximal effect; on the % scale 0 is the no-effect control and ±100 the full control effect
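Screened at intermediate enzyme activity to detect both inhibitors and activators: LmPK at 0.1 nM, with a 0.5 nM enzyme column as activation reference. PEP 0.5 mM, ADP 0.1 mM; ATP detected by luminescence after 1 h.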
Starred values were filed as active, the others as inactive; ? = inconclusive; nt = no result shown; + = active, no number. The sample as a whole holds a higher share of hits than the screen did. Unless noted, the call rests on the fitted dose curve; in most records, active means well fitted curve in the direction sought with a large enough effect; inconclusive means small, poorly fitted or top-dose-only effect, or another doubt; inactive means no such curve, though single readings can be large; an effect the other way counts as inactive or inconclusive.

SMILES | Sm TGR inh | Tb PYK inh | Giardia FBPA inh | Shiga inhibitor | Cycloheximide cs | LmPK inh
CC1CC(C)CN(C(=O)CSc2nnc(-c3ccco3)o2)C1 (stereo not given) | 5% | 1% | 3% | 47 | 13* | -4%
CCOc1ccc(N=Cc2c(O)c3ccccc3oc2=O)cc1 | 3% | -7% | -3% | 78* | 26* | ?
FC(F)(F)c1nc2cc3nc4ccccc4[nH]c3cc2n1 | 3% | -19% | ? | 69* | 39* | ?
O=C(COc1ccc(S(=O)(=O)NC2CCCCC2)cc1)Nc1ccc(C(F)(F)F)cc1 | 1% | 1% | nt | nt | nt | nt
COc1cc(C)c(CNc2ccc(OC)c(OC)c2)cc1C | ? | nt | ? | 76* | 14* | 0%
Cc1ccc(S(=O)(=O)NC(=O)c2ccccc2C)cc1 | 1% | -6% | nt | 13 | -1 | 0%
O=C(OCc1c(-c2ccccc2)ncc2ccccc12)N1CCOCC1 | -15% | -13% | nt | nt | nt | nt
CC(=O)c1ccc(N2C(=NC(=O)CCC3CCCC3)SC3CS(=O)(=O)CC32)cc1 (stereo not given) | 7% | 0% | -5% | -1 | -3 | 5%
Cc1ccc(C2C(C#N)=C(N)OC3=C2C(=O)CCC3)s1 (stereo not given) | 24% | -5% | -14% | 4 | -2 | -6%
Fc1ccc2c(c1)C(c1ccncc1)=NNC(c1ccccc1)=N2 | -5% | -6% | -5% | 72* | 62* | 1%
CCOC(=O)N1CCN(C(=O)c2ccc3oc(CCCc4ccccc4)nc3c2)CC1 | 0% | -1% | nt | 81* | 39* | -7%
Cc1ccc(NC(=O)Cn2ccn(-c3ccc(F)c(F)c3)c(=O)c2=O)cc1C | 1% | -6% | nt | nt | nt | nt
O=C(Nc1ccccc1F)c1cccc(C(=O)Nc2ccccc2F)c1 | 5% | -3% | 0% | 19 | 14 | -6%
Cc1[nH]nc(Nc2ccc(O)cc2)c1[N+](=O)[O-] | 8% | 4% | 3% | 16 | 10 | -2%
CC1CCN(c2nc3ccc(C(=O)NCCCN4CCCCC4C)cc3s2)CC1 (stereo not given) | 4% | -4% | -4% | 34* | 29* | -8%
Cc1ccccc1-c1nc(CS(=O)CC(=O)NCCc2ccc(Cl)cc2)c(C)o1 (stereo not given) | 28µM* | 1% | nt | -6 | -2 | 8%
O=C(Nc1ccccc1)Nc1ccc(Oc2cccnc2)nc1 | 8% | 3% | 0% | 39* | 42* | -4%
CC(C)C[C@@H](CN(C)N=O)N(C[C@H](Cc1ccccc1)N(CCc1ccccc1)N=O)N=O | 40µM* | 1% | -2% | -12 | 2 | 1%
C=CCN1C(=O)NC(=O)/C(=C/C=C/c2ccccc2)C1=O | 10µM* | -23% | -10% | 37 | 17 | -4%
Cn1c(SCc2ccccc2)nnc1-c1cccs1 | 0% | -10% | -4% | 81* | 32* | -2%
CC1C/C(=N/NC(=O)c2ccc(CSc3nc4ccccc4[nH]3)cc2)CC(C)(C)C1 (stereo not given) | -12% | -15% | -1% | 17 | 6 | 1%
CCOc1cc(/C=N\Nc2nc(-c3ccc(C)cc3)c(NC(C)=O)s2)ccc1O | -7% | -6% | -21% | 24 | 2 | 14%
Cc1c(Cl)cccc1NC(=O)CCn1nc(C)c2c(C)n(-c3ccccc3)nc2c1=O | 7% | 3% | nt | nt | nt | nt
O=C(/C=C/c1ccc(Cl)c(Cl)c1)NCc1ccco1 | -7% | -1% | 1% | + | 11 | 0%
CC(C)c1cc(C(=O)N/N=C/c2ccoc2)cs1 | -17% | -9% | nt | 74* | 42* | -4%
SMILES | Sm TGR inh | Tb PYK inh | Giardia FBPA inh | Shiga inhibitor | Cycloheximide cs | LmPK inh
Cc1ccn(CC(=O)N2CCCC(N3CCN(c4cccc(C(F)(F)F)c4)CC3)C2)n1 (stereo not given) | nt | -2% | nt | nt | nt | nt
COC(=O)c1ccccc1NC(=O)Cn1c(=O)n(-c2ccc(C)cc2)c(=O)c2ccccc21 | -1% | 2% | nt | nt | nt | nt
CCn1c2ccccc2c2nn(C)c(=N)nc21 | 1% | 1% | -6% | -12 | -3 | -12%
COc1cccc(-c2nc(N(C)Cc3ccco3)c3ccccc3n2)c1 | nt | nt | -19% | nt | nt | nt
CC(=O)c1ccc(OCc2cc(C(=O)NC(C)Cc3ccccn3)no2)cc1 (stereo not given) | ? | -1% | 2% | -4 | 1 | 7%
Cc1ccc(NC(=O)c2c(C)nn(-c3ccccc3)c2Cl)c(C)c1 | 14% | -5% | -3% | 60* | 23* | 0%
COCCCNc1oc(/C=C/c2ccccc2)nc1C#N | -31% | 13% | -7% | 74* | 35* | 0%
CCOC(=O)c1c(C)[nH]c(C)c1S(=O)(=O)NCC(=O)Nc1ccc(CC)cc1 | 4% | 0% | nt | nt | nt | nt
COc1ccc(N(CC(=O)Nc2cccc(C(C)=O)c2)S(=O)(=O)c2ccccc2)c(OC)c1 | -1% | -7% | nt | nt | nt | nt
CCN(CC)S(=O)(=O)c1ccc(C)c(NC(=O)/C=C/c2cccs2)c1 | -1% | -7% | -2% | -6 | -2 | 0%
Cn1nc2c3ccccc3n(Cc3ccccc3)c2nc1=S | 16% | -3% | 6% | 121* | 41* | 1%
Cc1cc(NC(=S)NC(=O)C2CC2)ccc1Br | ? | 2% | 5% | 128* | 51* | -1%
CN(CC(=O)Nc1ccc(F)cc1)C(=O)c1ccc2ccccc2n1 | 3% | 0% | nt | nt | nt | nt
COc1ccc(NS(=O)(=O)c2cccc3nonc23)c(OC)c1 | 18µM* | -2% | -18% | 16 | 6 | 2%
Cc1ccc(NC(=O)CSc2ccc(C(N)=O)cc2[N+](=O)[O-])cc1 | 5% | -5% | 0% | 43* | 27 | -1%
O=C(c1cc(COc2cccc(C(F)(F)F)c2)on1)N1CCCC1 | nt | 4% | nt | nt | nt | nt
CN(CCc1ccccn1)C(=S)NC(=O)c1ccco1 | -7% | -13% | ? | -19 | -3 | -5%
COC(=O)Cc1ccc(NC(=S)NCCSc2ccc(Cl)cc2)cc1 | -21% | 9% | -1% | 14 | 1 | -2%
O=C(NCC(=O)N1CCc2ccccc2C1)c1ccc(Cl)cc1Cl | -9% | 1% | 6% | 14 | 13 | -1%
Cn1c(Cc2cccs2)nnc1SCC(=O)Nc1ccc(C(N)=O)cc1 | 1% | -1% | nt | nt | nt | nt
